In PubChem BioAssay (NCI):
This is part of a sample that, as a whole, favours compounds with a hit. Of some 83,000 tested, about 20% had one in any assay.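 96-well plates, one dose, 48 hours. Percent growth reported; active if below 10.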 A number with no mark means an inactive call. Activity calls are given as the source filed them.

system: HL-60(TB) leukemia; assay: NCI-60 one-dose screen, 48 h (100 = growth as untreated, 0 = no growth, -100 = all killed); conditions: 10 µM unless noted

Row | SMILES | growth
1 | C=C1C(=O)O[C@H]2[C@H]1CC/C(COC(=O)NCCc1c[nH]c3ccc(OC)cc13)=C\CC[C@@]1(C)O[C@@H]21 | -42.8% (active)
2 | CC(C)(C)OC(=O)N1CCc2c(sc3ncnc(N/N=C/c4cccc5ccccc45)c23)C1 | 11.5%
3 | COC(=O)c1cnc2c(c1)Oc1ccc(Cl)cc1-c1cc(C)nn1-2 | 95.9%
4 | CN(C)CCCN1c2nc3ccccc3cc2Sc2cc3ccccc3nc21 | 43.9%
5 | O=C1c2ccccc2C(=O)c2c1ccc(C(=O)O)c2[N+](=O)[O-] | 65.1%
6 | NCCCNc1nc2ccccc2c2c(=O)c3cccc(Cl)c3sc12 | -45% (active)
7 | O=C(O)c1ccc(Nc2ncc3c(n2)-c2ccc(Cl)cc2C(c2c(F)cccc2F)=NC3)cc1 | 22.6%
8 | C1CCC(C(CC2CCCCN2)C2CCCCC2)CC1 (stereo not drawn) | 11.1%
9 | CO[C@H]1CC(O[C@@H]2/C(C)=C/C[C@@H]3C[C@@H](C[C@]4(CC[C@H](C)[C@@H](C5CCCCC5)O4)O3)OC(=O)[C@@H]3C=C(C)/C(=N/O)[C@H]4OC/C(=C\C=C\[C@@H]2C)[C@]43O)O[C@@H](C)C1O (stereo partly drawn) | -48.7% (active)
10 | CCOC(=O)NC1=NCC(C)(C)S1 | 67.9%
11 | O=C(/C=C/c1cccc(O)c1)c1cccc(-n2cc(-c3ccc4ccccc4c3)[nH]c2=O)c1 | -21.5% (active)
12 | O=c1c2cccc(F)c2sc2c(NCCCNCCO)nc3ccccc3c12 | -6.55% (active)
13 | CN(Cc1ccccc1)c1nc(Cl)c(C2CC(c3ccc(Cl)cc3)=NN2c2cc(Cl)cc(Cl)c2)s1 (stereo not drawn) | 102%
